The values below come from PubChem BioAssay (NCATS).

Assay [1] has as its target Transient receptor potential cation channel subfamily V member 1 (Homo sapiens) (UniProt Q8NER1). The assay is described as follows: HTS Assay for Compounds that Act as Enhancers of the Vanilloid Receptor 1 (AID 488979). Also: 0% is about no effect. In short, it runs like this: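 TRPV1-expressing cells loaded with Fluo-8 calcium dye; compounds added and calcium influx read kinetically for 3 min (agonist phase), then capsaicin at EC20 added and read 2 min more for enhancement. Fluorescence ex 480/em 520 nm.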

The target of assay [2] is D(1A) dopamine receptor (Homo sapiens) (UniProt P21728). The assay is described as follows: HTS Assay for Allosteric Agonists of the Human D1 Dopamine Receptor: Primary Screen for Potentiators (AID 488982). Also: 0% is about no effect. In short, it runs like this:
(§1)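 Tetracycline-induced HEK293 T-REx cells force-coupled to calcium signalling were incubated overnight at 30 C and dye-loaded at room temperature. Calcium flux over 180 s after compound addition flagged agonists; a further 180 s read after EC20 dopamine flagged potentiators.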

The target is the same in assay [3]. The assay is described as follows: HTS Assay for Allosteric Agonists of the Human D1 Dopamine Receptor: Primary Screen for Antagonists (AID 488983).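 Also: calcium flux response to an EC80 dopamine challenge measured with no-wash dye; % is scaled to controls: 0 for no effect and ±100 for the full control effect; nearly all actives have a fitted effect of over 65% in size.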 The procedure, abridged:
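Screening of inducible HEK293 T-REx D1 cells: compound first, EC80 dopamine 180 s later, each phase read kinetically for calcium over 180 s.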

Assay [4] can be described thus: Validation screen for small molecules that induce genotoxicity in human embryonic kidney (HEK293T) cells expressing luciferase-tagged ELG1 (AID 493106). Also: potency is read from the fitted curve at half-maximal effect. The procedure, abridged:
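Reporter-gene quantitative HTS in HEK293T cells carrying luciferase-tagged ELG1, whose level climbs under genotoxic stress. Compound exposure lasts 16 hr at 37 °C before luciferase detection.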

The target of assay [5] is ATPase family AAA domain-containing protein 5 (Homo sapiens) (UniProt Q96QE3). The assay is described as follows: Validation screen for small molecules that inhibit ELG1-dependent DNA repair in human embryonic kidney (HEK293T) cells expressing luciferase-tagged ELG1 (AID 493107).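 Also: cells co-treated with the DNA-damaging agent 5-fluorouridine alongside compound; series mostly up to about 46 µM; % is scaled to controls: 0 for no effect and ±100 for the full control effect; inhibitors lower the ELG1-luciferase luminescence signal; nearly all actives have a fitted effect of over 70% in size.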 The procedure, abridged:
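Quantitative HTS in HEK293T cells carrying luciferase-tagged ELG1, stimulated with 5-fluorouridine alongside compound for 16 hr. Loss of luciferase signal marks inhibition of ELG1 response.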

Assay [6] is described as follows: Nrf2 qHTS screen for inhibitors: Validation (AID 493153; active = well fitted inhibition curve with a large enough effect in the main read-out, with a control signal flat, not every such curve was filed as active). As to conditions: Potency: luciferase luminescence; viability change: measured here: cytotoxicity max response. In short, it runs like this: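 Dose-response validation uses reporter A549 cells with firefly luciferase under an antioxidant response element. Compounds stay on cells 18-24 h at 37°C, and luminescence indicates Nrf2-driven transcription.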
(In general: In qHTS, concentration-response curves come from the screen itself.)

A short description of assay [7]: qHTS for Inhibitors of Cell Surface uPA Generation: Validation Assay (AID 493164).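 Also: RAW 264.7 macrophage cells exposed to compound for 18 h; 0% is about no effect.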 The procedure, abridged:
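RAW 264.7, 4000 cells/well, o/n plating; cpd 7-pt 1:5 dilution 2.45 nM–38.3 uM final; 18 h, 37 C/5% CO2; ATP-Lite, 5 s luminescence exposure.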

The target of assay [8] is Galactokinase (Homo sapiens) (UniProt P51570). Kind of assay: qHTS Validation Assay for Inhibitors of Human Galactokinase (GALK) (AID 493189). Also: 0% is about no effect. In short, it runs like this:
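Enzyme activity is inferred from ATP consumption: human GALK phosphorylates galactose (100 uM) using 35 uM ATP for 1 h at room temperature, and luciferase-based Kinase-Glo Plus reports unconsumed ATP.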

The nature of assay [9]: Validation screen for small molecules that induce DNA re-replication in SW480 colon adenocarcinoma cells (AID 504364). Also: 0% is about no effect. In short, it runs like this: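 Cells are treated 48 hr with test compound, stained 40 min with Hoechst at 37 C, and scanned for nuclear fluorescence; compounds inducing re-replication increase nuclei with elevated intensity.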
Assay [10] addresses Peptidyl-prolyl cis-trans isomerase NIMA-interacting 1 (Homo sapiens) (UniProt Q13526). Kind of assay: qHTS Validation Assay to Find Inhibitors of Pin1 (AID 504536; active = well fitted inhibition curve with a large enough effect in the polarisation, with a control signal flat, not every such curve was filed as active; the % refers to the polarisation;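 also: 0% = full Pin1 enzyme wells and -100% = no-enzyme wells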). The procedure, abridged: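 Fluorescence polarization competition: compounds (titration) displace HiFluor-488-labeled Pin1-1b peptide from Pin1 (0.3 uM final) in pH 7.5 HEPES buffer with DTT, 10 min at room temperature; %Activity normalized to no-enzyme wells, curves fitted.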

The target of assay [11] is phosphoglycerate mutase (Leishmania major) (UniProt Q4Q090). Kind of assay: qHTS Validation Assay to Find Inhibitors of Phosphoglycerate Mutase (AID 504548).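 Also: end-point luminescence from Kinase-GloPlus after the PGAM reaction; series mostly up to about 58 µM; % is scaled to controls: 0 for no effect and ±100 for the full control effect.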 Conditions: Potency: inhibition qHTS. The procedure, abridged:
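Inhibition of L. major PGAM was assessed by Kinase-GloPlus luminescence following a 45-minute room-temperature reaction with enzyme at 1.25nM final.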

Assay [12] has as its target Ubiquitin carboxyl-terminal hydrolase 1 (Homo sapiens) (UniProt O94782). The assay is described as follows: Inhibitors of USP1/UAF1: Pilot qHTS (AID 504865).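 Also: rhodamine fluorescence freed from ubiquitin-rhodamine substrate followed over time; top concentration of the series differs between compounds; % is scaled to controls: 0 for no effect and ±100 for the full control effect; nearly all actives have a fitted effect of over 35% in size.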 In short, it runs like this:
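Enzyme-free wells gave the negative control, while test wells held 1nM USP1/UAF1 preincubated with compound for 15 min at room temperature. Ub-Rho at 150nM final started the reaction, and fluorescence at 480/540 nm was recorded kinetically.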

Assay [13] can be described thus: qHTS for Inhibitors of ATXN expression: Validation of Cytotoxic Assay (AID 588349).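 Also: cells exposed to compound for 72 hr; % is scaled to controls: 0 for no effect and ±100 for the full control effect.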 The procedure, abridged:
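HEK293, compound dose series, 72 hr / 37 degrees C; viability via CellTiter Glo (intracellular ATP).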

Assay [14] addresses Thyrotropin receptor (Homo sapiens) (UniProt P16473). The assay is described as follows: qHTS Assay for Antagonists of the Thyroid Stimulating Hormone Receptor (AID 488980). Also: series mostly up to about 58 µM; 0% is about no effect. In short, it runs like this: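 Inhibition of TSH-stimulated cAMP accumulation was quantified by homogeneous time-resolved FRET in TSHR-transfected HEK293 cells. Agonist: TSH, 4 nM final (EC80).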
For assay [15], the target named is D(1A) dopamine receptor (Homo sapiens) (UniProt P21728). The assay is described as follows: HTS Assay for Allosteric Agonists of the Human D1 Dopamine Receptor: Primary Screen for Agonists (AID 488981). Also: 0% is about no effect. In short, it runs like this:
as §1

In assay [16] the target is Phosphoglycerate kinase, glycosomal (Trypanosoma brucei brucei) (UniProt P07378). The assay is described as follows: qHTS Validation Assay to Find Inhibitors of Phosphoglycerate Kinase (AID 504547).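 Also: control wells lack PGK and mark full inhibition.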 In short, it runs like this:
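Substrate/PGK mix plus compound; reaction started with GAPDH (100nM final) to form 1,3-BPG; 60 min RT; Kinase-Glo Plus 10 min; luminescence. TEA 100mM pH 7.6, MgCl2 5mM, Tween-20 0.01%.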

Assay [17] can be described thus: qHTS for Inhibitors of ATXN expression: Validation (AID 588378). Also: series mostly up to about 57 µM; % is scaled to controls: 0 for no effect and ±100 for the full control effect; nearly all actives have a fitted effect of over 75% in size. The procedure, abridged:
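After a 2 h attachment and 24 h compound incubation, HEK293-ATXN2-FFLuc wells are read for fluorescence at 405 nm excitation/525 nm emission as a viability measure, then for Bright-Glo luminescence reflecting ATXN2 expression.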

For assay [18], the target named is Thyrotropin-releasing hormone receptor (Homo sapiens) (UniProt P34981). The assay is described as follows: qHTS for Small Molecule Agonists and Allosteric Enhancers of Human TRH Receptor: Validation Screen for Agonists (AID 493127;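 active = calcium activation more than 3 SD above the typical response in the agonist read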;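 also: intracellular calcium rise by fluo-8 fluorescence before TRH EC20 addition; 0% is about no effect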). Conditions: TRH receptor agonist cell assay; at 2 µM; stronger effect = higher value. In short, it runs like this:
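Gq-coupled calcium mobilization in TRHR cells after compound addition, monitored kinetically with fluo-8 dye on an FDSS reader.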

In assay [19] the target is ATP-dependent 6-phosphofructokinase (Trypanosoma brucei brucei) (UniProt O15648). Kind of assay: qHTS Assay to Find Inhibitors of T. brucei phosphofructokinase: hit validation (AID 492961).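 Also: luminescence reports ADP formed as PFK phosphorylates fructose-6-phosphate with ATP; series mostly up to about 51 µM; % is scaled to controls: 0 for no effect and ±100 for the full control effect.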 In short, it runs like this: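 Percent activity derived from corrected luminescence, normalized between 0x and 1x enzyme controls, then fitted to concentration-response curves. Conditions: 1.25 nM PFK, 0.1 mM ATP, 0.5 mM F6P, 45 min RT.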

Records with an inconclusive call do not appear. Calls of active or inactive are those of the source. Unless noted, calls follow the shape of the dose curve; as a rule, active = well fitted curve in the direction sought with a large enough effect; inconclusive = small, poorly fitted or top-dose-only effect, or another doubt; inactive = no such curve, though single readings can be large; an effect the other way counts as inactive or inconclusive.

Chain of Thyrotropin receptor (Homo sapiens) (P16473 whole entry, looked up): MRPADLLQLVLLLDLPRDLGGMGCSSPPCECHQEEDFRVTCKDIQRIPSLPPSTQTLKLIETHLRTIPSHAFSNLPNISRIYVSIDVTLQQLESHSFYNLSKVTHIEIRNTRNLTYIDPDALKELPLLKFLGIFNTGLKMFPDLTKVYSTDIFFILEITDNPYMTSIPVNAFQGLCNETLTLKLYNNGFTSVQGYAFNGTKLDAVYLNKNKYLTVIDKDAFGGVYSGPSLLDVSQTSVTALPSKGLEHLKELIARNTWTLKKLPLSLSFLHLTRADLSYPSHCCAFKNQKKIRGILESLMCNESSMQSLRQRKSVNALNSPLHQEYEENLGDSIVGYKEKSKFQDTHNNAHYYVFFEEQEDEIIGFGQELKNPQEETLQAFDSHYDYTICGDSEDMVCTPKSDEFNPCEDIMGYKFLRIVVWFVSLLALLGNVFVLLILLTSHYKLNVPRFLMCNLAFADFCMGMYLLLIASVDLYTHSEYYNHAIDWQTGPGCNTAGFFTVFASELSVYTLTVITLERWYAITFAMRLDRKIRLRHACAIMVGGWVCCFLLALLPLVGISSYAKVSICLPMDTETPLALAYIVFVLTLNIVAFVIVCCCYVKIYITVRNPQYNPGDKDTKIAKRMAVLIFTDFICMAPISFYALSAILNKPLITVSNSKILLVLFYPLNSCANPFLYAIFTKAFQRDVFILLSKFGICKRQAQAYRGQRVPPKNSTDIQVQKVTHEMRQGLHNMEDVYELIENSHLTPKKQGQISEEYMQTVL
Chain of D(1A) dopamine receptor (Homo sapiens) (P21728 whole entry, looked up): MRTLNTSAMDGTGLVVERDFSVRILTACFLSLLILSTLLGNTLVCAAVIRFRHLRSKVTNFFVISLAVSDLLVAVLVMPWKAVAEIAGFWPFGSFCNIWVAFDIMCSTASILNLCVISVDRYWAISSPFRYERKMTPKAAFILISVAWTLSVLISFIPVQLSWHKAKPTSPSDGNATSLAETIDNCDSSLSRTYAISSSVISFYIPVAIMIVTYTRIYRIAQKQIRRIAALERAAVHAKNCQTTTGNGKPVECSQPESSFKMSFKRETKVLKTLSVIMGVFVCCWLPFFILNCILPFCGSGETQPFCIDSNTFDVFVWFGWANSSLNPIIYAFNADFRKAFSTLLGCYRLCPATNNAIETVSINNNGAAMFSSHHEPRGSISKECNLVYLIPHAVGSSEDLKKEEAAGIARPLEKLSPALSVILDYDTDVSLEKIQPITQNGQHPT
Chain of Galactokinase (Homo sapiens) (P51570 whole entry, looked up): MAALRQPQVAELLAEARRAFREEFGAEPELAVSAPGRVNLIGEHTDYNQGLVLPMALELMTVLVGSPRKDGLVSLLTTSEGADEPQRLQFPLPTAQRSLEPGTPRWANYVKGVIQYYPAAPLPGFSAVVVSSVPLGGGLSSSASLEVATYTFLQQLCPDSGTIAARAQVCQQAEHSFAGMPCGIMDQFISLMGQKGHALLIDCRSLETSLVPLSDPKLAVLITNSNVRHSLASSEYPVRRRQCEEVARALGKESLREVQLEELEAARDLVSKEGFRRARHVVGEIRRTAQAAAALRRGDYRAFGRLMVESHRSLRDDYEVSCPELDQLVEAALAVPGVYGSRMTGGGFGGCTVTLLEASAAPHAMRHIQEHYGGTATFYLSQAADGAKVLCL
Chain of Thyrotropin-releasing hormone receptor (Homo sapiens) (P34981 whole entry, looked up): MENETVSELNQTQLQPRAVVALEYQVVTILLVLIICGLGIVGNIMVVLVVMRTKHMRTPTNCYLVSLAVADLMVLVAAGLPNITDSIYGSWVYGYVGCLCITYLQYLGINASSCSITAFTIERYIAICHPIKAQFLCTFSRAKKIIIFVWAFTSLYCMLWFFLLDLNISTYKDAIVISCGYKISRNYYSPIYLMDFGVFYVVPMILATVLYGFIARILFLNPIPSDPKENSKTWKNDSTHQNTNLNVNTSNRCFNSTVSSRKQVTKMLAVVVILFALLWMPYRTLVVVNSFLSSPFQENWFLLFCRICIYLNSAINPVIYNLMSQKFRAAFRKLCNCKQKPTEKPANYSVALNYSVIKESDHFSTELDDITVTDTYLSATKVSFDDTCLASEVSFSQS
Chain of ATPase family AAA domain-containing protein 5 (Homo sapiens) (Q96QE3 whole entry, looked up, the tested form may be a part): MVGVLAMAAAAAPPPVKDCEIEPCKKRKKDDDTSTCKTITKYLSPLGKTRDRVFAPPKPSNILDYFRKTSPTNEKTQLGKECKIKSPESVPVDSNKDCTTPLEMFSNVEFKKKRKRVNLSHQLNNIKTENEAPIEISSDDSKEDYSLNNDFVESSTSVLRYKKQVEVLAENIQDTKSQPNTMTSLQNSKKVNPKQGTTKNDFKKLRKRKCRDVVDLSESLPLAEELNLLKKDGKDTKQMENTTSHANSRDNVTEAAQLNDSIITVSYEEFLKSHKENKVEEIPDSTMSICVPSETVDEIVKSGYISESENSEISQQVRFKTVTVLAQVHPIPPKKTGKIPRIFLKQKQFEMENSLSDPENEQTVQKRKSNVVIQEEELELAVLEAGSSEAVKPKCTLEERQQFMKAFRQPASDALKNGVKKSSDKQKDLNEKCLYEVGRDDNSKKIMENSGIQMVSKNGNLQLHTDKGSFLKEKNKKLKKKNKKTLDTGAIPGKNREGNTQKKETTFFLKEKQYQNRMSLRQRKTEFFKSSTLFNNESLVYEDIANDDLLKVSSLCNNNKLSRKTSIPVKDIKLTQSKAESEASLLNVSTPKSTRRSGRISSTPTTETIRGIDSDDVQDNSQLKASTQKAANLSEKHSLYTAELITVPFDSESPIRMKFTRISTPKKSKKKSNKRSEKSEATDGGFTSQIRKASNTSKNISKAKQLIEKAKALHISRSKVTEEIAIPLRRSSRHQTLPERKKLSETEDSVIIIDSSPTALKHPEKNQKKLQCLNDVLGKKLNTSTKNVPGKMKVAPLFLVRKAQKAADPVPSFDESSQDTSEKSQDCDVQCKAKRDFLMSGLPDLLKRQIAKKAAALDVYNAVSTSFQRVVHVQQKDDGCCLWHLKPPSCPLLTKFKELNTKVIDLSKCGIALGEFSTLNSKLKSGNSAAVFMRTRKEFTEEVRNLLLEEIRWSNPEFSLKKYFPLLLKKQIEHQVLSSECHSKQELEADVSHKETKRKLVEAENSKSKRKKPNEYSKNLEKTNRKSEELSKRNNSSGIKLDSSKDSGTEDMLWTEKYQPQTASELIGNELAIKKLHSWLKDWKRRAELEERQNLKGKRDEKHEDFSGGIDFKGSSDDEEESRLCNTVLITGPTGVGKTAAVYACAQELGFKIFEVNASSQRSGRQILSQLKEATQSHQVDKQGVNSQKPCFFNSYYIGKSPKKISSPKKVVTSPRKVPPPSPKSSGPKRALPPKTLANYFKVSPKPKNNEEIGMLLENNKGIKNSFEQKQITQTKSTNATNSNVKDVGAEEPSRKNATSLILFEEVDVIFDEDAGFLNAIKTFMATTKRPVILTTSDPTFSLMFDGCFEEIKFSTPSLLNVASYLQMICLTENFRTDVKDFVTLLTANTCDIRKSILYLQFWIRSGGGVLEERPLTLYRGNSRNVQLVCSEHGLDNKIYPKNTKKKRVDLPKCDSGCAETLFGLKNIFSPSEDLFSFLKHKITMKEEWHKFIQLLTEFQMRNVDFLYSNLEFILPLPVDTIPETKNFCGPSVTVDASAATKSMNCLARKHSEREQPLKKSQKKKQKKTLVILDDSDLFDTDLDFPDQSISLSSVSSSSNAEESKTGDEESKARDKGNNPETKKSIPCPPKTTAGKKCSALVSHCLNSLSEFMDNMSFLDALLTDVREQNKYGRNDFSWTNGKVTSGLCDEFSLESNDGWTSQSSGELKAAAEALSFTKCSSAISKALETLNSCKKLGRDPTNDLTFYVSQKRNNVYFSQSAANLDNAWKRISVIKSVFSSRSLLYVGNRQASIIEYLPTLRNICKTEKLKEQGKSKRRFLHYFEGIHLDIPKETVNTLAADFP
Chain of Ubiquitin carboxyl-terminal hydrolase 1 (Homo sapiens) (O94782 whole entry, looked up): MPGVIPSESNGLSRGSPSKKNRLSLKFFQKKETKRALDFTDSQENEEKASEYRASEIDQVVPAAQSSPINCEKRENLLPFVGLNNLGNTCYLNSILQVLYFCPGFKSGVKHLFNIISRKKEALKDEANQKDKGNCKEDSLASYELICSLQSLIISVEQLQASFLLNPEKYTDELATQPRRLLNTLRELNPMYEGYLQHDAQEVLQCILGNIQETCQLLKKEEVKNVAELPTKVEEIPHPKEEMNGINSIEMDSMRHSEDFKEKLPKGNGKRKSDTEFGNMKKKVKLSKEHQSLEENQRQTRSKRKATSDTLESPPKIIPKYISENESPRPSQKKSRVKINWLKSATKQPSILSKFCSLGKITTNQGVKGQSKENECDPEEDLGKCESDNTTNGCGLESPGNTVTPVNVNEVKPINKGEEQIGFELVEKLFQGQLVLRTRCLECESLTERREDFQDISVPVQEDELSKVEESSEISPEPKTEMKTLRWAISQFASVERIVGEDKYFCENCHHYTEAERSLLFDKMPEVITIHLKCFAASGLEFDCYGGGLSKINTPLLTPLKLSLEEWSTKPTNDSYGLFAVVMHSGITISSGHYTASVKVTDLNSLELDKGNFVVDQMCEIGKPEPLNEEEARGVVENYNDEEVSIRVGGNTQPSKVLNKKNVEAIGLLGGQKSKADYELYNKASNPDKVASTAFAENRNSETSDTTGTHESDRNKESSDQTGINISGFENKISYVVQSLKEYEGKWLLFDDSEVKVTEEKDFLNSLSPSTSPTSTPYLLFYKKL
Chain of Phosphoglycerate kinase, glycosomal (Trypanosoma brucei brucei) (P07378 whole entry, looked up): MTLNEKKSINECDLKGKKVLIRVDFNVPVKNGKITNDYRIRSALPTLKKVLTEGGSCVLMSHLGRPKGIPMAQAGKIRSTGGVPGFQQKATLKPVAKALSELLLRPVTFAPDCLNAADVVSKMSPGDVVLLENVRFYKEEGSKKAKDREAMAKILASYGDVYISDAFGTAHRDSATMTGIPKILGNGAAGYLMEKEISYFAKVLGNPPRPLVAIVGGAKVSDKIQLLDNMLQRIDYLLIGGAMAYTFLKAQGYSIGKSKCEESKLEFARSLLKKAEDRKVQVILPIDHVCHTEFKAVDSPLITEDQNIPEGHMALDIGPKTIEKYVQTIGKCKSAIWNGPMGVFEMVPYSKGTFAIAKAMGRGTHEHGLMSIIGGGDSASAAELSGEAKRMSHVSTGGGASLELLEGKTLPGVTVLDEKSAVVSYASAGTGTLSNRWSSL

As to `CN(C)CCC(c1ccc(Br)cc1)c1ccccn1` (configuration not stated), the result in [1] and in assay [7] was inactive. Besides, the Potency entry in assay [2], in [3], in assay [4], in assay [5], in assay [6] and in [8] was “inactive” throughout. Further, the Potency entry in assay [9], in [10], in assay [11], in assay [12] and in assay [13] was “inactive” throughout. For the same molecule, the viability change in assay [6] was found to be 3.82%.

`N=S(=O)(O)Cc1noc2ccccc12`: the outcome in assay [14] was inactive. The Potency result in assay [15], in assay [2], in assay [3], in [4], in [5] and in [6] was “inactive” each time. For the same molecule, the Potency result in assay [8], in [9], in assay [10], in [16], in assay [11] and in [12] was “inactive” each time. Further, the Potency result in assay [13] and in assay [17] was “inactive” each time. Also, the viability change in assay [6] turned out to be 0.163%.

As to `O=C(O)/C=C/c1cnc[nH]1`, the result in assay [14] and in [7] was inactive. In addition, the Potency entry in [15], in assay [2], in assay [3], in [4], in assay [5] and in [6] was “inactive” in each case. Moreover, the Potency result in [9], in assay [10], in [16], in assay [11], in [12] and in assay [13] was “inactive” in each case. Besides, the Potency result in assay [17] was “inactive”. Also, the activation in assay [18] is -0.125% (inactive). Moreover, the viability change in [6] is -12.4%.

As to `COc1cc(CNC(=O)CCCCCCC(C)C)ccc1O`, the result in assay [14] and in [7] was inactive. In addition, the Potency result in [15], in assay [2], in [3], in assay [4], in assay [5] and in [6] was “inactive” throughout. Further, the Potency result in assay [8], in assay [9], in assay [10], in assay [16], in [11] and in [13] was “inactive” throughout. In addition, the Potency entry in assay [17] is “inactive”. The activation in assay [18] was -5.38% (inactive). For the same molecule, the viability change in assay [6] was -9.77%.

On to `CN1C2CCC1CC(OC(c1ccccc1)c1ccccc1)C2` (configuration not stated), for which the molecule was called inactive in [14] and in assay [19]. The Potency entry in [15], in [2], in assay [3], in assay [5], in assay [6] and in [9] was “inactive” throughout. Besides, the Potency entry in [16], in [11], in [12] and in [13] was “inactive” in each case. Moreover, in assay [18], the activation is 1.5% (inactive). In addition, the viability change in assay [6] was -14.9%.

For the molecule `COc1cc(C(O)CO)ccc1O` (configuration not stated), the result in [1], in assay [14] and in assay [7] was inactive. Besides, the Potency result in assay [3], in assay [4], in [5], in assay [6], in [8] and in [10] was “inactive” each time. In addition, the Potency entry in [16], in [11], in assay [12], in [13] and in assay [17] was “inactive” each time. The activation in assay [18] was 0.688% (inactive). Also, the viability change in [6] amounted to 3.88%.

As for `O=C1Cc2c([nH]c3ccc(Br)cc23)-c2ccccc2N1`, the molecule was called inactive in assay [14] and in assay [7]. Further, the Potency result in [15], in [2], in [3], in assay [6], in [8] and in [16] was “inactive” in each case. The Potency entry in assay [11] and in assay [12] was “inactive” throughout. Besides, the Potency in assay [4] was 411 nM (active). Further, the activation in assay [18] is 9.25% (inactive). For the same molecule, the viability change in [6] was determined as 3.96%.
